The source of these data is PubChem BioAssay AID485 (The Scripps Research Institute Molecular Screening Center, 2006).

Structures are written as SMILES. Screen size: about 170,000 compounds; about 460 (0.27%) were called active.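 The calls were made as follows: active = inhibition above the plate cutoff, the mean inhibition of test wells on that plate plus 3 SD (cut at about 28% in these data); inactive = the rest.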 Shown is part of a subset that was picked to be rich in actives.

In this test the target is Sphingosine 1-phosphate receptor 3 (Homo sapiens) (UniProt Q99500). As to the kind of experiment: S1P3 receptor antagonists, primary screen, cell-based (AID 485).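 Also: cells challenged with S1P at its EC80 of 0.8 µM; blue over green emission ratio from cleaved BLA substrate after 4 h stimulation; 0% = S1P-stimulated wells and 100% = unstimulated DMSO-only wells.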 Particulars: CHO S1P3 NFAT-BLA reporter, FRET fluorescence, antagonist mode; at 4.98 µM; stronger effect = higher value.
Sequence of Sphingosine 1-phosphate receptor 3 (Homo sapiens) (Q99500 whole entry, looked up): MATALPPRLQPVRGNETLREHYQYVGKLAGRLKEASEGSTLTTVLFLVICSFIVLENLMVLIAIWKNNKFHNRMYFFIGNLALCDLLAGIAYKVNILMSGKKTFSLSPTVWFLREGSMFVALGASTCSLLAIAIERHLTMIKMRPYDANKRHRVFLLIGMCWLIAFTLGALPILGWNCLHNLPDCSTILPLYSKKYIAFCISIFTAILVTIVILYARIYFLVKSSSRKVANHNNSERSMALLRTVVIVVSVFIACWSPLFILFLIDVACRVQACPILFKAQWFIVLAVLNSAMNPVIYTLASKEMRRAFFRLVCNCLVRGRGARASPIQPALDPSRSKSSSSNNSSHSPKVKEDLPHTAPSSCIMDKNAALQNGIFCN
By inhibition is commonly meant the change of the read-out against control, counted positive when it falls. As for `CC(C)(C)c1ccc(CCC2OCC(CN3CCOCC3)O2)cc1` (centres undefined), the inhibition was 10.3% (inactive).
The value for `S=C(NCc1ccco1)Nc1ccc2c(c1)OCCO2` was -9.96% (inactive); that for `O=[N+]([O-])c1ccc(F)cc1Oc1nc(-c2cccnc2)nc2ccccc12` was 4.41% (inactive).
The value for `CCc1cc(CNC(=O)CC2C(=O)NCCN2Cc2ccccc2C(F)(F)F)on1` (centres undefined) was -1.82% (inactive); that for `CC(CNS(=O)(=O)c1ccc(Br)cc1)CN(C)C` (centres undefined) was -2.53% (inactive); that for `Cc1nc(CNS(=O)(=O)c2cc([N+](=O)[O-])ccc2C)cs1` was 10.3% (inactive).
In the case of `COC(=O)N(NC(=O)C(O)(C(C)C)C(C)C)c1ccccc1`, the inhibition is 11% (inactive).
Regarding `O=C(Cn1cnc2cc([N+](=O)[O-])ccc2c1=O)NC(=O)NCc1ccccc1`, the inhibition was -4.47% (inactive).
The value for `C=CCSc1nnc(NC(=O)c2ccc(NC(C)=O)cc2)s1` was -1.45% (inactive); that for `CCCc1ccc(C(=O)[C@@H]2[C@@H](C(C)=O)N3c4ccc(F)cc4C=C[C@@H]3[C@@]23C(=O)Nc2ccccc23)cc1` was 3% (inactive); that for `Cc1cccc2c1N(CCOc1ccccc1)C(=O)C2=O` was -6.34% (inactive).
Regarding `COc1ccc(/C=C/CN2CCCC(C(=O)c3cc(F)ccc3F)C2)cc1` (centres undefined), the inhibition was -10.6% (inactive).
The value for `O=C(NCc1cccnc1)C(=O)Nc1nc(-c2ccccc2)cs1` was 10.3% (inactive).
Regarding `CCn1c(=O)c([N+](=O)[O-])c(NCc2ccc3c(c2)OCO3)c2ccccc21`, the inhibition is -5.99% (inactive).
The value for `Cc1c(CN2CCCCC2)c(O)n(CCO)c(=O)c1C#N` was -12.4% (inactive).
The value for `COc1ccc(F)cc1S(=O)(=O)N1CCCCC1` was 17.2% (inactive); that for `CCOC(=O)c1ccc(N=C2SC(C(=O)NC)CC(=O)N2CCc2ccccc2)cc1` (centres undefined) was -0.92% (inactive); that for `CCCN(c1ccc(C)cc1)c1nc(=O)c2cccnc2s1` was -4.79% (inactive).
Regarding `CC(C)N(Cc1ccccc1)C(=O)COC(=O)c1cnccn1`, the inhibition was -8.02% (inactive).
As to `CCn1c(-c2cccnc2Cl)nc2cc(C)c(C)cc21`, the inhibition was -10.7% (inactive).
The value for `N#CCCCn1c(O)c(N=NC(=O)C(O)c2ccccc2)c2ccccc21` (centres undefined) was 5.47% (inactive); that for `CCN(CC)C(=O)C(=O)c1cn(CC(=O)NCc2ccc3c(c2)OCO3)c2ccccc12` was 1.34% (inactive).
The value for `COCCCNC(=O)Cn1c(=O)n(Cc2ccccc2Cl)c(=O)c2cc(OC)c(OC)cc21` was -15.6% (inactive).
As to `CC(C)NC(=O)/C(C#N)=C\c1ccc(N(C)C)c(Br)c1`, the inhibition is -16.2% (inactive).
The value for `Cc1nc2ccccn2c1C(=O)NN=C1CCN(C)CC1` was 5.25% (inactive).
The value for `CC(=O)Nc1cccc(C(=O)Nc2nc(C)cs2)c1` was -16.1% (inactive); that for `O=C(CCCl)Nc1ccc(S(=O)(=O)NCc2ccco2)cc1` was -8.65% (inactive); that for `Oc1c(Br)cc(/C=N/NC(=S)NCC2CCCO2)cc1Br` (centres undefined) was 0.61% (inactive).
As for `Nc1ccccc1Sc1cc(Cl)nnc1Cl`, the inhibition is 1.23% (inactive).
In the case of `CC1=CC2=NC(=O)/C(=C/c3coc4ccccc4c3=O)C(=N)N2O1`, the inhibition is -5.98% (inactive).
The value for `CCC(C)N(C(=O)COC(=O)C1C(C(=O)OC)=C(C)NC(C)=C1C(=O)OC)C1CCS(=O)(=O)C1` (centres undefined) was -2.76% (inactive); that for `Nc1nc(SC23CC4CC(CC(C4)C2)C3)ns1` was -0.08% (inactive); that for `Cn1c(C(=O)O)ccc1S(=O)(=O)N(Cc1ccccc1)Cc1ccccc1` was 3.65% (inactive).
As to `CCOC(=O)c1c(C)[nH]c(C2=NNC(=NC(C)COC)SC2)c1C` (centres undefined), the inhibition is -26% (inactive).
In the case of `Cc1cccc(C)c1N1CCN(S(=O)(=O)N2CCCCC2)CC1`, the inhibition is -28.1% (inactive).
On to `C=CCN1CC(C)/C(=N\O)CC1C` (centres undefined), for which the inhibition is -3.95% (inactive).
For `O=C(Nc1ccccc1)Nc1nc2ccccc2s1`, the inhibition was 6.66% (inactive).
`CN(C)CCCn1c(SCCN2C(=O)c3ccccc3C2=O)nc2ccccc2c1=O`: the inhibition was 5.65% (inactive).
The value for `CCN(CC(=O)Nc1cccc(S(N)(=O)=O)c1)Cc1nc2ccccc2c(=O)[nH]1` was 19.8% (inactive); that for `O=C(NNC(=O)c1ccccc1[N+](=O)[O-])Nc1ccccc1C(F)(F)F` was -5.24% (inactive).
The value for `CN1C(=O)/C(=N/OC(=O)c2ccccc2Br)c2ccccc21` was -12.3% (inactive); that for `CC[C@H]1CN2CCc3cc(OC)c(OC)cc3[C@@H]2C[C@@H]1C[C@H]1NCCc2cc(OC)c(OC)cc21` was 97.4% (active).
For `CN(CC(=O)Nc1cccc(F)c1)CC(=O)Nc1cccc([N+](=O)[O-])c1`, the inhibition was -5.5% (inactive).
The value for `COc1ccccc1NC(=O)C1=C(C)NC(=O)NC1c1ccc(C)s1` (centres undefined) was 1.95% (inactive); that for `CC1C(=O)NC(=O)C1c1ccccc1` (centres undefined) was 5.96% (inactive).
Take `COc1ccc(C)cc1NC(=O)c1ccc(-c2ccc(C(C)=O)cc2)o1`: the inhibition is -2.68% (inactive).
The value for `COc1ccc(N2CCN(C(=O)/C(C#N)=C/c3ccccc3)CC2)cc1` was -0.3% (inactive).
The value for `CCOC(=O)C1=C(C)NC(=O)NC1c1ccccc1` (centres undefined) was -9.13% (inactive); that for `CCC(C)(C)NC(=O)CN(Cc1cccs1)C(=O)CNS(=O)(=O)c1ccc(F)cc1` was -2.83% (inactive); that for `N#C/C(=C/c1ccc(-c2ccccc2[N+](=O)[O-])o1)C(=O)NCCN1CCCCC1` was -1.3% (inactive).
The value for `Cc1nc2sc(C(=O)c3ccccc3)c(N)c2c2c1CCCC2` was 26.9% (inactive).
As to `Cc1ccc(S(=O)(=O)N(C)C)cc1NC(=O)c1n[nH]c(=O)c2ccccc12`, the inhibition was -6.86% (inactive).
The value for `CCOC(=O)CC1C(=O)NCCN1c1nc2c(C)cccn2c(=O)c1/C=C1\SC(=S)N(C(C)CC)C1=O` (centres undefined) was 29.7% (active).
`Cc1cccc(-n2ncc3c(N4CCc5ccccc54)ncnc32)c1`: the inhibition was 84.3% (active).
Take `CN1C=CC=C/C1=C1\SC(=S)N(Cc2ccccc2)C1=O`: the inhibition is -8.73% (inactive).
The value for `COC(=O)CSc1nccc(-c2cccs2)n1` was -15.2% (inactive); that for `C=CCC(Nc1ccccc1)c1cccc(OC)c1OC` (centres undefined) was 3.89% (inactive).
In the case of `COc1ccc(CC(=O)N[C@@H](CCSC)c2nc3ccccc3[nH]2)cc1`, the inhibition is -1.34% (inactive).
Consider `Cn1c(-c2ccc(C(=O)c3ccccc3)s2)nc2ccccc21`, for which the inhibition was 59.9% (active).
The value for `Cn1cccc1-c1nc2ccccc2n1C` was -6.38% (inactive); that for `Cc1cc(/C=N/NC(=O)c2cccnc2)c(C)n1CC(C)C` was 4.4% (inactive).
The value for `Cc1cc(C)nc(Nc2cc([N+](=O)[O-])ccc2C)n1` was 11.2% (inactive); that for `CCc1ccc(Nc2nnc(SCC(=O)c3ccc4c(c3)NC(=O)CO4)s2)cc1` was -5.18% (inactive).
The value for `COc1ccc(NC(=O)C2CCC(CNc3c(N4CCCCC4)c(=O)c3=O)CC2)c(OC)c1` (centres undefined) was -5.91% (inactive).
Regarding `O=C(NCC(c1cccs1)N1CCOCC1)c1cc(-c2ccccn2)nc2ccccc12` (centres undefined), the inhibition is -2.5% (inactive).
The value for `CCOC(=O)CC1C(=O)NCCN1C(=O)COc1ccc(Br)cc1C` (centres undefined) was -25.1% (inactive); that for `COCCn1c(SCC(=O)c2[nH]c(C)c(C(C)=O)c2C)nc2ccccc2c1=O` was -13.7% (inactive); that for `CCOC(=O)C1=C(c2ccccc2)NC(=S)NC1c1ccc(Cl)cc1` (centres undefined) was -1.74% (inactive).
The value for `O=C(c1cc(COc2c(F)cccc2F)on1)N1CCSCC1` was 10.4% (inactive).
As to `CCc1ccc(S(=O)(=O)NCC(O)COc2ccc(OC)cc2)cc1` (centres undefined), the inhibition is 11.9% (inactive).
The value for `O=C(Nc1ccccc1Cl)/C(Cl)=C(\Cl)S(=O)c1ccccc1` (centres undefined) was 40.8% (active); that for `Cc1ccc(NC(=O)C/C(N)=N/O)cc1Cl` was -2.94% (inactive); that for `CC(=O)NC(=S)NNC(=O)c1ccc(Br)cc1` was -11.1% (inactive).
The value for `CC(C)Cc1nnc(NC(=O)CCC(=O)Nc2ccc3cn[nH]c3c2)s1` was -0.32% (inactive); that for `NS(=O)(=O)c1ccc(CNC(=O)c2cnccn2)cc1` was -4% (inactive); that for `Cc1ccc(NC(=O)NNC(=O)c2sccc2-n2cccc2)cc1` was 8.38% (inactive).
The value for `Cc1cccc(C(=O)Nc2ccc3c(c2)C(=O)N(CC(C)C)C3=O)c1` was 2.56% (inactive); that for `O=C(Nc1ccc2oc(-c3ccccc3F)nc2c1)c1ccco1` was -11.6% (inactive); that for `O=C(N/N=C/c1c[nH]c2ccccc12)c1cc2ccccc2o1` was -11.5% (inactive).
`CC(C)Oc1ccccc1C(=O)NC(CO)C(=O)O` (centres undefined): the inhibition is 28.6% (active).
The value for `CCC(CC)c1nnc(NC(=O)c2nn(C)c(=O)c3ccccc23)s1` was -16.1% (inactive); that for `C/C(=N\OC(=O)c1ccccc1)c1c(C)nc2cc(C)ccn12` was -11.2% (inactive); that for `COc1ccc(C)cc1NC(=O)C(OC(=O)c1cccc(S(=O)(=O)N(C)c2ccccc2)c1)c1ccccc1` (centres undefined) was -3.14% (inactive).
On to `O=C(N/N=C/c1ccc([N+](=O)[O-])o1)c1cccc(S(=O)(=O)N2CCOCC2)c1`, for which the inhibition is 8.39% (inactive).
The value for `Brc1ccc(-c2nn[nH]n2)cc1` was -7.13% (inactive); that for `COc1ccc(N2CCN(C(=S)Nc3ccc(S(N)(=O)=O)cc3)CC2)cc1` was 6.19% (inactive).
The value for `O=C(/C=C/c1ccc(Cl)cc1)Nc1ccc(S(=O)(=O)Nc2ncccn2)cc1` was -1.53% (inactive); that for `C=CCN(c1ccccc1C(=O)NCC(=O)OCC)S(=O)(=O)c1ccc(C)cc1` was 3.85% (inactive); that for `COc1ccc(NC(=S)Nc2ccccc2Cl)cn1` was 4.46% (inactive).
The value for `CCOC(=O)c1c(N)sc2c1CCCC2=O` was 8.9% (inactive).
`CCN1/C(=C/c2ccc3ccc(C)cc3[n+]2CC)Sc2ccccc21`: the inhibition was 25.1% (inactive).
On to `CCN(CC)c1ccc2c(Nc3ccccc3)c(C=O)c(=O)oc2c1`, for which the inhibition is 6.07% (inactive).
The value for `COc1ccccc1NC(=O)c1c(Br)cnn1C` was 2.9% (inactive).
The value for `COc1ccccc1C(=O)NNC(=O)c1ccc(NC(=O)c2ccccc2)cc1` was -4.89% (inactive).
